High-throughput results from PubChem BioAssay.
Shiga toxin inh: blocks Shiga toxin action in Vero cells; inhibition, % at 38.7 µM; Vero cells, Shiga toxin protein synthesis inhibition reporter; 290,000 compounds, 9.2% hits; in the data active = inhibition mostly above about 28%, no sharp cut-off; inactive = mostly below about 43%; also: 0% is about no effect
Pf growth 96h: inhibits malaria parasite growth, 96 h; Potency, µM (top dose mostly 28.7 µM), for the others: at the highest dose activity change, negative = inhibition, hits mostly inhibitors; 320,000 compounds, 6.9% hits; P. falciparum luciferase reporter growth, 96 h; AID 504834; also: potency is read from the fitted curve at half-maximal effect; % is scaled to controls: 0 for no effect and ±100 for the full control effect
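Cell-based qHTS: luciferase-tagged P. falciparum in erythrocytes (2% hematocrit, 0.05% parasitemia final) incubated with compounds for 96 hours, 37 C, 5% CO2; luciferase detection reagent then added and luminescence measured.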
Pf growth 48h: P. falciparum growth inhibition at 48 hours (one generation). P. falciparum luciferase growth in erythrocytes, 48 h. Potency, µM (highest dose often 28.7 µM), for inactives: at the highest dose activity change, negative = inhibition, hits mostly inhibitors. 310,000 compounds, 5.9% hits. AID 504832; also: potency is read from the fitted curve at half-maximal effect; % is scaled to controls: 0 for no effect and ±100 for the full control effect
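Luciferase-expressing parasites in RBCs, 2% Hct / 0.1% parasitemia final; RPMI 1640 + 0.5% Albumax; 37 C, 5% CO2, one generation; luminescence read-out, lower signal = inhibition.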
Cycloheximide cs: counter-screen for Shiga toxin inhibitors: cycloheximide protein synthesis inhibition | cell reporter, cycloheximide protein synthesis inhibition counterscreen | max response, % | 300,000 compounds, 12% hits; in the data active = max response mostly above about 13%, no sharp cut-off; inactive = mostly below about 14%; also: read at 38.3 µM for the half of the compounds with a filed dose; 0% is about no effect
NS1 function inh: inhibitors of influenza NS1 protein function. Potency, µM (doses to about 46.1 µM), for inactives: top-dose activity, positive = more growth. AID 2326. 270,000 compounds, 0.4% hits; calls by dose curve; also: potency is read from the fitted curve at half-maximal effect; actives are rising curves; nearly all actives have a fitted effect of over 50% in size
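OD600 was taken as the measure of yeast growth restored by compound in an NS1-expressing S. cerevisiae strain. Cells had been washed out of glucose medium and diluted 1:100 into galactose -URA medium, pH 6.0.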
Sm TGR block: inhibitors of Schistosoma mansoni thioredoxin glutathione reductase; 360,000 compounds, 3% hits; Q962Y6; Potency, µM (highest dose often 114 µM), for inactives: at the top dose activity change, negative = inhibition, most hits filed as inhibitors; purified TGR, DTNB reduction, TNB absorbance 405 nm; also: potency is read from the fitted curve at half-maximal effect; % is scaled to controls: 0 for no effect and ±100 for the full control effect; nearly all actives have a fitted effect of over 60% in size
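First, TGR (20 nM dispensed) and NADPH were mixed with compound. Second, a 15 min room-temperature incubation followed. Third, further NADPH and then DTNB were added to start the reaction. Finally, TNB absorbance was monitored kinetically.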
An asterisk follows results filed as active; u = inconclusive; x = not tested or not shown. In the library only some 21% were active in any assay of this set; here they are far more common. Unless noted, calls follow the shape of the dose curve; as a rule, active = well fitted curve in the direction sought with a large enough effect; inconclusive = small, poorly fitted or top-dose-only effect, or another doubt; inactive = no such curve, though single readings can be large; an effect the other way counts as inactive or inconclusive.

SMILES | Shiga toxin inh | Pf growth 96h | Pf growth 48h | Cycloheximide cs | NS1 function inh | Sm TGR block
CCC(c1nnnn1CS(=O)(=O)c1ccc(C)cc1)N1CCN(c2nc3ccccc3s2)CC1 (stereo not drawn) | 24 | 9% | 8.3µM* | 16 | 2% | 0%
O=C(OCc1nc2ccsc2c(=O)[nH]1)c1ccccc1 | x | 21% | 37% | x | x | 0%
CCc1ccc(N(CC(=O)NC(C)(C)C)C(=O)CNC(=O)c2cccs2)cc1 | 33 | 19% | u | -3 | 24% | 12%
C/C(CC(C)C)=N\Nc1ccc(S(N)(=O)=O)cc1[N+](=O)[O-] | 25 | 14% | 3% | 6 | x | 0%
COCCCN(Cc1ccco1)C(=O)Cn1ncc2c(=O)oc3ccc(C)cc3c21 | 2 | 30% | 79% | 2 | 6% | -31%
O=C(N/N=C\c1c(O)ccc2ccccc12)c1ccc(O)cc1 | 12 | 65% | u | 2 | 6% | -9%
CCOc1cc(CNC(=O)NC2COc3ccc(OC)cc3C2)cc(OCC)c1OCC (stereo not drawn) | x | x | x | x | x | 3%
Cn1ccc(NC(=O)CCl)n1 | 23 | -22% | u | 29* | x | 14µM*
Cc1ccc(C(=O)Nc2nc(C(C)(C)C)cs2)s1 | 158* | x | 20% | 57* | -83% | 25%
Cc1nc(NCc2ccccc2)sc1C(=O)Nc1ccccc1 | 50* | 89% | 54% | 26* | x | -9%
COc1cccc2cc(C(=O)N3CCCCCCC3)c(=O)oc12 | 44* | 1% | u | 32* | 16% | 2%
N/C(Cc1ccc([N+](=O)[O-])cc1)=N\OC(=O)c1ccccc1Br | 18 | -4% | u | -2 | -46% | -3%
Cc1ccc2sc(C)[n+](CCC(C)S(=O)(=O)[O-])c2c1 (stereo not drawn) | -9 | -20% | 14% | 0 | 22% | -16%
Fc1ccc(C2CC(c3ccco3)=NN2c2ccccc2)cc1 (stereo not drawn) | 2 | 3% | u | 19 | 11% | 0%
COc1ccc(-c2nnn(CC(=O)N(Cc3ccccc3Cl)C(C(=O)NCC3CCCO3)c3ccco3)n2)cc1OC (stereo not drawn) | 17 | 19% | 9.3µM* | 3 | -5% | -2%
COc1cccc(CNC(=O)Cn2c(SCC(=O)Nc3ccc(C)c(C)c3)nc3ccccc32)c1 | x | x | x | x | x | 0%
CC(C)C(=O)Nc1ccc(-c2csc(-c3ccccc3)n2)cc1 | 81* | 126% | 49% | 61* | 5% | 1%
CC(=O)NC(c1ccco1)c1ccc2cccnc2c1O (stereo not drawn) | 7 | 7% | 10µM* | -5 | -78% | -18%
Cc1c(C(=O)Nc2ccc3c(c2)OCO3)sc2nc(-c3ccccc3)cn12 | -4 | u | 13µM* | 1 | 1% | 1%
COc1cc(C(=O)Nc2ccc(-c3nnc(-c4ccco4)o3)cc2)cc(OC)c1OC | 19 | 53% | u | 21 | -20% | 11%
COc1ccc(-c2ccc(SCC(=O)NC3CCCC3)nn2)cc1OC | 52* | u | 15% | 27* | 11% | 6%
CCOC(=O)c1c(S(=O)(=O)N2CCC(C(=O)Nc3ccc(C)cc3C)CC2)c(C)n(C)c1C | x | x | x | x | x | 45%
O=C(COCc1cc(-c2cccs2)on1)NCc1ccccc1Cl | x | x | x | x | x | -3%
CCc1cc(C(=O)Nc2cnn(Cc3ccccc3C)c2)no1 | x | x | x | x | x | -2%
O=C(COc1ccccc1)N(Cc1cccnc1)c1nc2c(F)cccc2s1 | x | x | x | x | x | 0%
SMILES | Shiga toxin inh | Pf growth 96h | Pf growth 48h | Cycloheximide cs | NS1 function inh | Sm TGR block
Cc1ccc(C(=O)Nc2c(-c3ccccc3)nc3ccccn23)cc1 | x | x | x | x | x | -14%
CCN1C(=O)CCC(C(=O)O)C1c1ccc(OC)cc1 (stereo not drawn) | 9 | 20% | 21% | 1 | -2% | 16%
O=C(COC(=O)c1cc(S(=O)(=O)N2CCOCC2)ccc1Cl)Nc1ccccc1Cl | x | 20% | 22% | x | x | -3%
CCOc1ccccc1NC(=O)c1c(NCc2sccc2C)sc2c1CCCCC2 | x | x | x | x | x | 40µM*
COc1ccc2c(c1OC)C(=O)N1N=C(c3ccccc3)CC21 (stereo not drawn) | 31 | u | 4.1µM* | 18* | -19% | 1%
O=C(NCC1CCCO1)c1cccc(Oc2ccccc2)c1 (stereo not drawn) | 53* | 43% | 62% | 33* | -20% | -1%
O=C(O)/C=C/C(=O)NNC(=O)c1ccc(Cl)cc1Cl | 58* | 0% | u | 27* | 13% | 12%
O=C(CSc1nc2ccc(Nc3nc(N4CCOCC4)nc(N4CCOCC4)n3)cc2s1)Nc1ccccc1Cl | 13 | 2.6µM* | 12µM* | 10 | 12% | 1%
CCOC(=O)Cn1c(S(=O)(=O)Cc2ccccc2)nc2ccccc21 | -8 | u | -11% | -4 | -6% | -15%
N=c1c(C(=O)NCc2ccc3c(c2)OCO3)cc2c(=O)n3ccccc3nc2n1Cc1cccnc1 | -4 | 3% | 10µM* | -2 | 4% | -23%
CC(C)(C)NC(=O)COc1ccc(-c2ccccc2)cc1 | 86* | 36% | x | 30* | -91% | -30%
CCOC(=O)c1ccc(NC(=O)C2COc3ccccc3O2)cc1 (stereo not drawn) | x | u | 51% | -2 | -51% | 9%
COc1ccc(C(=O)NN/C(C)=C/C(=O)C(F)(F)C(F)(F)C(F)(F)F)cc1 | 44* | u | 5% | 22* | -59% | -12%
O=C(CSc1nnc(Cn2c(=O)sc3ccccc32)n1CCc1ccccc1)N1CCOCC1 | 13 | u | 9.3µM* | 8 | -3% | -8%
Cc1cccn2c(=O)cc(COc3ccc(NC(=O)COc4ccc(F)cc4)cc3)nc12 | x | x | x | x | x | 5%
Cc1ccc(/C=C/C(=O)Nc2nnc(C)s2)o1 | 61* | -26% | 64% | 8 | 0% | u
COc1ccc(C(c2nnnn2C2CCCCC2)N2CCN(c3ccccc3)CC2)cc1 (stereo not drawn) | -18 | 157% | 10µM* | -8 | -6% | 1%
CCCCn1c(-c2ccc([N+](=O)[O-])cc2)n[nH]c1=S | -9 | u | 41% | -2 | -2% | 5%
Oc1ccccc1N=N/C(=N/Nc1ccccc1O)c1ccccc1 | x | 8.3µM* | 4.1µM* | x | x | -17%
